# Measurements taken from PubChem BioAssay AID720650 (Broad Institute, 2013).
# Values without a mark were called inactive. Active and inactive are the calls of the source. How the calls were made is not given here.
# Assay: C difficile toxins, biochemical counterscreen, UDPG substrate absence, confirmatory dose response (AID 720650)
# Settings: series mostly up to 19.5 µM; activity change, negative = inhibition: at the top concentration
SMILES,"activity change, negative = inhibition [%]",AC50
Cc1cccc(-c2n[nH]c(=S)n2/N=C/C=C/c2ccco2)c1,-2.11,–
COc1ccc(CNC(=O)C2=CC(c3ccc(OC)c(OC)c3)=NS(=O)(=O)N2C)cc1,–,> 39 µM
Cc1csc(N=Nc2ccc(N(C)C)cc2)[n+]1[O-],–,> 39 µM
Cc1noc(/C=C/c2ccccc2F)c1S(=O)(=O)N1CCC(C(=O)N2CCN(C)CC2)CC1,-4.2,–
CC(=O)N1CC[C@@H]2[C@@H](CO)Nc3ccc(-c4ccccc4)cc3[C@@H]21,–,11.5 µM (active)
COC(=O)C1=C(c2ccc(F)cc2OCc2ccccc2)C[C@@H]2CC[C@H]1N2C(=O)N1CCCC1,-8.05,–
CCSc1nnc(NC(=O)C2CC2c2ccccc2)s1 (configuration not stated),-7.96,–
CCCN1CCN(C(=O)C2CCN(S(=O)(=O)c3c(C)noc3/C=C/c3ccc(C)cc3)CC2)CC1,-11.9,–
CC(C)CNC(=O)c1c(F)c(F)c(F)c(F)c1F,2.96,–
CCCNC(=O)Nc1ccc2c(c1)C(=O)N(C)[C@H]1CC[C@H](CC(=O)NC3CCC3)O[C@@H]1CO2,15.4,–
CCOC(=O)c1cccc(NC(=O)CCNS(=O)(=O)c2cccc3nonc23)c1,4.43,–
Cc1nc(-c2ccccn2)nc(SCC(=O)c2ccc(F)cc2)c1Cl,-7.34,–
CC(=O)Nc1ccccc1O,–,18.4 µM (active)
CN(c1ccccc1)S(=O)(=O)c1cccc(C(=O)NCCc2ccc(O)c(O)c2)c1,1.79,–
CC1C(=O)NN=C1c1ccc([N+](=O)[O-])cc1 (configuration not stated),2.17,–
Oc1ccc2ccc3[nH]cnc3c2c1,–,18.5 µM (active)
O=C(O)c1ccc(-c2nnc(-c3ccccc3)o2)cc1,-16.1,–
